This is a sample that favours compounds with a hit; in the whole collection about 3.5% have one here.
TEAD-YAP block = TEAD-YAP interaction inhibition; HEK-TIYL cells, TEAD-Gal4/YAP UAS-luciferase luminescence; inhibition, % at 9.12 µM; 1.4% of 640,000 active; AID 1259422; in the data active means inhibition above about 32%;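 further: 0% = median of test compound wells and 100% = reference inhibitor wells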
FBW7 act = human FBW7 E3 ligase activation, primary screen; Q969H0; AlphaScreen FBW7–phospho-cyclin E peptide binding, activator screen; normalized activity (activation), % at 26.1 µM; 0.13% of 650,000 active; AID 1259310; in the data active means normalized activity above about 1.9%;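 further: purified mutant Fbw7 with reduced substrate affinity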
GPR151 ag = human GPR151 activation; Q8TDV0; AID 1508602; 1% of 650,000 active; PathHunter beta-arrestin GPR151 cells, luminescence; activation, % at 11.2 µM; in the data active means activation above about 4.9%;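 further: 0% = median of compound wells and 100% = cells with positive control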
Target sequence (Q8TDV0 whole entry, looked up): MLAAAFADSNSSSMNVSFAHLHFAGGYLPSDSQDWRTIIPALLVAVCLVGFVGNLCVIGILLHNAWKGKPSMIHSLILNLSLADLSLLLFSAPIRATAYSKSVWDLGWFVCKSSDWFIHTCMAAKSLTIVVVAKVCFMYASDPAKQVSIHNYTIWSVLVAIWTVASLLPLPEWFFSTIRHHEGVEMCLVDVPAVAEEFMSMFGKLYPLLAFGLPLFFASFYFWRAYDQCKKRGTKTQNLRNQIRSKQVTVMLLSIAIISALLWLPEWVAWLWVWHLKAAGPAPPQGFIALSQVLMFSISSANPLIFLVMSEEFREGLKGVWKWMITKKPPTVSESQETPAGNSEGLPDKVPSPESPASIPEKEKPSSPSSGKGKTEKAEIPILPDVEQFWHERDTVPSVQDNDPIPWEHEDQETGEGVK
MITF primary = blocks human microphthalmia-associated transcription factor | O75030 | AlphaScreen MITF homodimerization, bead proximity signal | inhibition, % at 2.6 µM | 0.91% of 650,000 active | AID 1259374; in the data active means inhibition above about 50%;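 further: 0% = vehicle wells with protein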
Active calls of the source: *.

SMILES | TEAD-YAP block | FBW7 act | GPR151 ag | MITF primary
COc1ccc(-n2nc3ccc(O)cc3n2)cc1 | 65.4* | 0.0 | -6.0 | 4.2
CCCCOc1ccccc1C1CC(=O)NC2=C1C(=O)CCC2 (configuration not stated) | 57.0* | -0.3 | 0.0 | 2.0
O=C(NCc1ccco1)C1CC12CCN(C(=O)c1cc(-c3ccccc3)no1)CC2 (configuration not stated) | -12.1 | 0.0 | 2.0 | 12.8
COC(=O)c1nn(-c2ccc3c(c2)CCN3C(C)=O)cc1O | 94.5* | 0.0 | -10.5 | -2.5
CCN(c1ccc(OC)cc1)c1ncnc2nc[nH]c12 | 37.0* | 0.6 | -0.9 | 5.7
Cc1cnc(Nc2ccc(C(F)(F)F)cc2)nc1Nc1ccc(N2CCOCC2)cc1 | 49.3* | -0.1 | 1.8 | 14.9
Clc1cc(Cl)c2c(c1)C1C=CCC1C(c1ccccc1)N2 (configuration not stated) | 9.7 | 0.1 | -0.1 | 12.4
Oc1ccc(/C=N/Nc2ccc(Cl)nn2)c(O)c1 | 8.9 | -0.4 | -4.2 | 55.2*
COc1cc([N+](=O)[O-])cc2c1NC(c1ccncc1)C1CC=CC21 (configuration not stated) | -6.2 | -0.5 | 1.2 | -2.5
COc1ccccc1NC(=O)CN(C)S(=O)(=O)c1ccc2c(c1)n(C)c(=O)c(=O)n2C | -6.1 | -0.3 | 0.8 | -1.1
COc1ccc(S(=O)(=O)CCC(=O)NC(c2ccccc2)c2ccccc2)cc1 | -0.4 | 0.3 | 0.2 | 1.7
Cc1onc(-c2ccccc2Cl)c1C(=O)Nc1ccccc1C(=O)Nc1ccccc1 | 32.5* | 0.0 | 1.8 | -12.6
O=C(Nc1ccc(Cc2ccc(NC(=O)c3ccc(S(=O)(=O)N4CCCC4)cc3)cc2)cc1)c1ccc(S(=O)(=O)N2CCCC2)cc1 | 0.5 | -0.1 | -0.3 | 2.1
Nc1nc(Nc2ccc(-n3ccnc3)cc2)cc(Nc2ccc3c(c2)OCO3)n1 | -21.8 | 0.1 | 0.4 | 2.4
COC1=CC(=O)C=C(OC)C1=O | 55.4* | -0.1 | 0.6 | 4.6
Cc1ccc2cc(NC(=O)c3ccccc3F)ccc2n1 | 4.7 | -0.1 | -4.1 | 0.5
Nc1nnc(SCC(=O)Nc2nnc(SCC(=O)Nc3ccc(Cl)c(Cl)c3)s2)s1 | 2.6 | -0.2 | 0.4 | -7.5
Cc1cccc(N2C(=O)c3ccc(Oc4cccc([N+](=O)[O-])c4)cc3C2=O)c1 | -5.6 | 0.0 | 1.1 | -3.2
COc1ccc(F)cc1S(=O)(=O)Nc1ccc2nc(C)n(-c3ccc(Cl)cc3)c(=O)c2c1 | 23.0 | 0.7 | 0.8 | 23.5
Cc1ccc(S(=O)(=O)c2c[nH]c(=S)[nH]c2=O)cc1 | 2.6 | 0.0 | 0.4 | -0.7
COCCCNC(=O)/C(C#N)=C/c1cc(C)n(-c2sc3c(c2C#N)CCCC3)c1C | 58.7* | -0.3 | 0.2 | -7.3
O=C(N/N=C/c1cc(Br)cc(I)c1O)c1cccnc1 | 68.3* | -0.2 | -0.5 | 41.2
O=C(O)c1cccc2c1NC(c1ccccc1)C1CC=CC21 (configuration not stated) | 2.1 | -0.1 | 0.8 | 25.8
CC(=O)Nc1ccc(Nc2nc(Nc3ccc4ncccc4c3)nc3c2ncn3C(C)C)cc1 | 35.6* | -0.1 | -1.1 | 2.9
O=C1NC(=S)N(c2ccccc2)C(=O)/C1=C\c1ccc([N+](=O)[O-])o1 | 4.6 | -0.3 | -1.1 | 80.1*
SMILES | TEAD-YAP block | FBW7 act | GPR151 ag | MITF primary
CSCCNC(=O)CC1C(=O)NCCN1Cc1ccccc1C(F)(F)F (configuration not stated) | 10.2 | 0.1 | -1.1 | 10.5
CCC(C(=O)O)N1C(=O)/C(=C\c2cccc(OC)c2OC)SC1=S (configuration not stated) | -0.7 | 0.2 | -0.4 | -6.3
CN(C)c1ccc(/C=N/Nc2nc3ccccc3o2)cc1 | 55.1* | -0.2 | -4.1 | 12.7
Cc1cccc(C)c1NC(=O)c1cc2c(=O)n3ccccc3nc2n1C | 36.6* | 0.3 | 0.8 | -8.7
CCN1CCCC1CNC(=O)CNC(=O)Cn1cnc2sc3c(c2c1=O)CCCC3 (configuration not stated) | -6.0 | 0.0 | 2.8 | 2.1
CCOc1cc([N+](=O)[O-])ccc1NC(=O)CC1Sc2ccccc2NC1=O (configuration not stated) | 57.8* | 0.1 | -0.1 | 3.8
Cc1c(Cc2ccccc2)c(N2CCN(Cc3ccccc3)CC2)n2c(nc3ccccc32)c1C#N | -7.6 | 2.0* | 1.6 | 7.9
c1csc(-c2cnc3ccc(NC4CCOCC4)nn23)c1 | 46.7* | 0.0 | -1.2 | -8.4
CCOc1ccccc1OCC(=O)N/N=C(/C)c1ccc(Cl)cc1 | 69.2* | 0.4 | 0.4 | 9.2
COc1ccc(OC)c(/C=C2\SC(N)=NC2=O)c1 | -20.7 | 0.4 | 1.2 | 58.4*
Cc1onc(-c2c(Cl)cccc2Cl)c1C(=O)Nc1ccccc1F | 19.6 | -0.1 | 0.8 | -3.2
COc1ccc(Cl)cc1C(=O)Nc1ccc2oc(-c3ccc(C(C)(C)C)cc3)nc2c1 | 38.0* | 0.5 | -0.2 | 8.1
CCCc1sc(NC(=O)c2ccc(C)cc2)c(C(=O)O)c1C | 51.9* | 0.7 | -0.9 | 13.8

Screening data as filed in PubChem BioAssay.
